Potency and activity change, negative = inhibition data for 37 compounds are collected here from PubChem BioAssay (Tox21).

Results filed as inconclusive are left out. Where a call stands in place of a potency, no number is given. Activity calls are given as the source filed them. Calls follow the shape of the dose curve; as a rule, active = well fitted inhibition curve with a large enough effect in the repeat runs; inconclusive = weak or mixed curves; inactive = no such curve, though single readings can be large or run the other way.
Potency is read from the fitted curve at half-maximal effect.

Sequence of Cytochrome P450 2C19 (Homo sapiens) (P33261 whole entry, looked up): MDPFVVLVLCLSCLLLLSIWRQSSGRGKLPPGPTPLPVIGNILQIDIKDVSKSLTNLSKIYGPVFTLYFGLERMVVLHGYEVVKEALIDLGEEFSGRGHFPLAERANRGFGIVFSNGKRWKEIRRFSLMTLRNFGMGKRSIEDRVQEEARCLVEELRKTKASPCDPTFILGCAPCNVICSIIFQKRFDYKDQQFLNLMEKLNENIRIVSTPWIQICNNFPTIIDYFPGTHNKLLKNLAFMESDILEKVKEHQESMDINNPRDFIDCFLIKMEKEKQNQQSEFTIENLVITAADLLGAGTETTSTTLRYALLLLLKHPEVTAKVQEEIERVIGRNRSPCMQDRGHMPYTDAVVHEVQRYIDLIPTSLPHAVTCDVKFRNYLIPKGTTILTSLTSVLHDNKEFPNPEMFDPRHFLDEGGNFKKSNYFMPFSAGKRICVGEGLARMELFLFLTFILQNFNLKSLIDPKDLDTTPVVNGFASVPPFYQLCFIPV
Sequence of Cytochrome P450 2D6 (Homo sapiens) (P10635 whole entry, looked up): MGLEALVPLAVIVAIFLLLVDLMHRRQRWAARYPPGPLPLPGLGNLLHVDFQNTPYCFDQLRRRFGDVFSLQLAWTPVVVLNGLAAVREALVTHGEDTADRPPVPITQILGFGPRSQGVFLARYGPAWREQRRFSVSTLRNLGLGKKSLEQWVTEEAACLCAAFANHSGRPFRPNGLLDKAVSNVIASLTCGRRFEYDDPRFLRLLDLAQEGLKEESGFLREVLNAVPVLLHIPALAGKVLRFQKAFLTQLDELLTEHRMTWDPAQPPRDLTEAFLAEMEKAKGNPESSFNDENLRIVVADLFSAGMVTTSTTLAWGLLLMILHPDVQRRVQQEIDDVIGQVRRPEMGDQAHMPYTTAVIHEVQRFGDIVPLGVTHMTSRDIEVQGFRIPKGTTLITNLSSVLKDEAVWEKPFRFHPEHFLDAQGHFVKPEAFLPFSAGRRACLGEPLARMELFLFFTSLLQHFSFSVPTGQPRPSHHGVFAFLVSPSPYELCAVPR

In one assay the target is Cytochrome P450 2D6 (Homo sapiens) (UniProt P10635). Description: Cytochrome P450 Family 2 Subfamily D Member 6 (CYP2D6) small molecule antagonists: luciferase reporter qHTS assay (AID 1671196). Also: nearly all actives have a fitted effect of over 50% in size. Particulars: P450-Glo CYP2D6 enzyme assay, luciferin luminescence, 1 h; series mostly up to 115 µM. Put shortly:
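Luminogenic proluciferin substrate, CYP2D6 enzyme; 10 min RT preincubation with compound, NADPH regeneration system added, 1 h RT. Stop/detection reagent, 20 min RT, luminescence read (RLU). Signal proportional to CYP activity.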
For orientation: In a reporter assay the amount or activity of a reporter protein is the signal.
Take `CC1(C)SC(C)(C)SC(C)(C)S1`: the Potency result was “inactive”.

As for `COc1cc(C(=O)N2CCOCC2)cc(OC)c1OC`, the Potency result is “inactive”.

In the case of `O=C(O)c1ccc[n+]([O-])c1`, the Potency entry was “inactive”.

For `Fc1ccccc1-c1ccccc1`, the Potency result is “inactive”.

`COc1ccc2cc(C=O)ccc2c1`: the Potency entry was “inactive”.

As for `O=c1[nH]c(=O)n([C@H]2O[C@H](CO)[C@@H](O)[C@@H]2O)cc1/C=C\Br`, the Potency result is “inactive”.

Regarding `NCC[C@H](O)C(=O)N[C@@H]1C[C@H](N)[C@@H](O[C@H]2O[C@H](CN)[C@@H](O)[C@H](O)[C@H]2O)[C@H](O)[C@H]1O[C@H]1O[C@H](CO)[C@@H](O)[C@H](N)[C@H]1O`, the activity change, negative = inhibition is -0.464% [at 0.435 µM] (inactive).

With `CCC(=O)/C=C/c1ccc(OC)cc1`, the Potency result is “inactive”.

On to `Cc1c(C)n(CCN(C)C)c2ccc(C(=O)OCCN(C)C)cc12`, for which the Potency entry was “inactive”.

Turning to `O=c1[nH]c2ccccc2c(=O)n1CCCl`, the Potency entry was “inactive”.

Turning to `C=C(C)[C@@H]1CCC2=CC(=O)C[C@@H](C)[C@]2(C)C1`, the Potency entry was “inactive”.

Consider `C[N+](C)(C)CC[N+]1(C)Cc2c(Cl)c(Cl)c(Cl)c(Cl)c2C1`, for which the Potency was 1.55 µM (active).

`CCCC(C)C(=O)O` (centres undefined): the Potency is 34.2 µM (active).

On to `COc1cc(C)cc(O)c1`, for which the Potency result is “inactive”.

As to `CC(C)CCOC(=O)CC(C)C`, the Potency entry was “inactive”.

Consider `C=CC(=O)OCCCCCC`, for which the Potency entry was “inactive”.

In the case of `OC1OC[C@@H](O)[C@H](O)[C@H]1O` (some centres undefined), the Potency result is “inactive”.

As to `C#CC(C)(O)CC(C)C` (centres undefined), the Potency result is “inactive”.

With `CCCCCCOC(=O)CC(CC(=O)OCCCCCC)(OC(=O)CCC)C(=O)OCCCCCC`, the Potency entry is “inactive”.

Take `CNc1ncnc2nc[nH]c12`: the Potency result is “inactive”.

`CC(=O)N[C@@H](CCC(N)=O)C(=O)O`: the Potency result was “inactive”.

With `COC(=O)C1=C(C)NC(C)=C(C(=O)OCC(C)=O)C1c1ccccc1[N+](=O)[O-]` (centres undefined), the Potency result was “inactive”.

Consider `NC(=O)c1ncn([C@@H]2O[C@H](CO)[C@@H](O)[C@H]2O)c1N`, for which the Potency result was “inactive”.

With `CCC(=O)Nc1cccc(N)c1`, the Potency result was “inactive”.

For `CCCC=O`, the Potency entry is “inactive”.

For `C=CCOCC(O)CS(=O)(=O)O` (centres undefined), the Potency entry was “inactive”.

For `Cc1nccn1CC1CCc2c(c3ccccc3n2C)C1=O` (centres undefined), the Potency is 17.4 µM (active).

As to `OCCN1C[C@H](O)[C@@H](O)[C@H](O)[C@H]1CO`, the Potency result is “inactive”.

On to `CCCCNc1ccccc1`, for which the Potency entry is “inactive”.

Take `Nc1ccn(C2CO[C@H](CO)O2)c(=O)n1` (some centres undefined): the Potency entry was “inactive”.

With `C=C(C)C1CC=C(C)C(O)C1` (centres undefined), the Potency entry is “inactive”.

`O=C(O)Cc1cc(I)c(Oc2cc(I)c(O)c(I)c2)c(I)c1`: the Potency entry is “inactive”.

Turning to `CC(C)[C@H](N)C(=O)OCCOCn1cnc2c(=O)[nH]c(N)nc21`, the Potency result is “inactive”.

Turning to `C1CCCCCCCCCCC1`, the activity change, negative = inhibition is -0.464% [at 23.6 µM] (inactive).

With `CCCCCOC(=O)Nc1nc(=O)n([C@@H]2O[C@H](C)[C@@H](O)[C@H]2O)cc1F`, the Potency entry was “inactive”.

For `CN(C)N=Nc1ccccc1`, the Potency result is “inactive”.

With `CO[Si](CCCNCCC[Si](OC)(OC)OC)(OC)OC`, the Potency entry is “inactive”.

A further assay addresses Cytochrome P450 2C19 (Homo sapiens) (UniProt P33261). Description: Cytochrome P450 Family 2 Subfamily C Member 19 (CYP2C19) small molecule antagonists: luciferase reporter qHTS assay (AID 1671197). Also: nearly all actives have a fitted effect of over 65% in size. Particulars: P450-Glo CYP2C19 enzyme, luciferin luminescence, 1 h; series mostly up to 115 µM. The procedure, abridged: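 Quantitative high-throughput screen of the Tox21 library using CYP2C19 with proluciferin substrate. Reaction: NADPH regeneration, 37C, 1 h, after 10 min compound preincubation at room temperature. Readout: luminescence.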
Turning to `CC1(C)SC(C)(C)SC(C)(C)S1`, the Potency entry is “inactive”.

Consider `COc1cc(C(=O)N2CCOCC2)cc(OC)c1OC`, for which the Potency entry is “inactive”.

As for `O=C(O)c1ccc[n+]([O-])c1`, the Potency result is “inactive”.

`Fc1ccccc1-c1ccccc1`: the Potency entry is “inactive”.

On to `COc1ccc2cc(C=O)ccc2c1`, for which the Potency is 15.5 µM (active).

On to `O=c1[nH]c(=O)n([C@H]2O[C@H](CO)[C@@H](O)[C@@H]2O)cc1/C=C\Br`, for which the Potency entry was “inactive”.

As to `NCC[C@H](O)C(=O)N[C@@H]1C[C@H](N)[C@@H](O[C@H]2O[C@H](CN)[C@@H](O)[C@H](O)[C@H]2O)[C@H](O)[C@H]1O[C@H]1O[C@H](CO)[C@@H](O)[C@H](N)[C@H]1O`, the activity change, negative = inhibition was 3.5% [at 0.435 µM] (inactive).

In the case of `CCC(=O)/C=C/c1ccc(OC)cc1`, the Potency was 12.6 µM (active).

Regarding `Cc1c(C)n(CCN(C)C)c2ccc(C(=O)OCCN(C)C)cc12`, the Potency entry is “inactive”.

With `O=c1[nH]c2ccccc2c(=O)n1CCCl`, the Potency entry was “inactive”.

Regarding `C=C(C)[C@@H]1CCC2=CC(=O)C[C@@H](C)[C@]2(C)C1`, the Potency is 6.33 µM (active).

Take `C[N+](C)(C)CC[N+]1(C)Cc2c(Cl)c(Cl)c(Cl)c(Cl)c2C1`: the Potency result is “inactive”.

Turning to `CCCC(C)C(=O)O` (centres undefined), the Potency was 34.2 µM (active).

For the compound `COc1cc(C)cc(O)c1`, the Potency entry was “inactive”.

In the case of `CC(C)CCOC(=O)CC(C)C`, the Potency result was “inactive”.

For the compound `C=CC(=O)OCCCCCC`, the Potency result is “inactive”.

As for `OC1OC[C@@H](O)[C@H](O)[C@H]1O` (some centres undefined), the Potency entry was “inactive”.

Turning to `C#CC(C)(O)CC(C)C` (centres undefined), the Potency entry was “inactive”.

Take `CCCCCCOC(=O)CC(CC(=O)OCCCCCC)(OC(=O)CCC)C(=O)OCCCCCC`: the Potency was 39.9 µM (active).

Turning to `CNc1ncnc2nc[nH]c12`, the Potency result is “inactive”.

For `CC(=O)N[C@@H](CCC(N)=O)C(=O)O`, the Potency result was “inactive”.

As to `COC(=O)C1=C(C)NC(C)=C(C(=O)OCC(C)=O)C1c1ccccc1[N+](=O)[O-]` (centres undefined), the Potency is 5.49 µM (active).

With `NC(=O)c1ncn([C@@H]2O[C@H](CO)[C@@H](O)[C@H]2O)c1N`, the Potency result is “inactive”.

`CCC(=O)Nc1cccc(N)c1`: the Potency entry is “inactive”.

Consider `CCCC=O`, for which the Potency entry was “inactive”.

`C=CCOCC(O)CS(=O)(=O)O` (centres undefined): the Potency was 80.8 µM (active).

With `Cc1nccn1CC1CCc2c(c3ccccc3n2C)C1=O` (centres undefined), the Potency entry is “inactive”.

Consider `OCCN1C[C@H](O)[C@@H](O)[C@H](O)[C@H]1CO`, for which the Potency entry was “inactive”.

For `CCCCNc1ccccc1`, the Potency entry was “inactive”.

For the compound `Nc1ccn(C2CO[C@H](CO)O2)c(=O)n1` (some centres undefined), the Potency entry is “inactive”.

With `C=C(C)C1CC=C(C)C(O)C1` (centres undefined), the Potency entry was “inactive”.

In the case of `O=C(O)Cc1cc(I)c(Oc2cc(I)c(O)c(I)c2)c(I)c1`, the Potency result is “inactive”.

With `CC(C)[C@H](N)C(=O)OCCOCn1cnc2c(=O)[nH]c(N)nc21`, the Potency entry was “inactive”.

Take `C1CCCCCCCCCCC1`: the activity change, negative = inhibition was -20.8% [at 23.6 µM] (inactive).

As for `CCCCCOC(=O)Nc1nc(=O)n([C@@H]2O[C@H](C)[C@@H](O)[C@H]2O)cc1F`, the Potency entry is “inactive”.

On to `CN(C)N=Nc1ccccc1`, for which the Potency result was “inactive”.

`CO[Si](CCCNCCC[Si](OC)(OC)OC)(OC)OC`: the Potency result is “inactive”.
